Assay results as given in PubChem BioAssay (NCATS).
Inconclusive results are not listed. Active and inactive are the calls of the source. Calls come from the whole dose curve; as a rule, active = well fitted curve in the direction sought with a large enough effect; inconclusive = small, poorly fitted or top-dose-only effect, or another doubt; inactive = no such curve, though single readings can be large; an effect the other way counts as inactive or inconclusive.

Legend:
[1] = MCF7 Cancer Cell Toxicity qHTS against the NCATS CANVASS Library (AID 1347369); details: outcome: dose series up to 46 µM
Summary of the method: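 This 72 hr qHTS scored MCF7 viability by CellTiterGlo luminescence, with 500 cells/well; bortezomib titration ran as control.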

[2] = qHTS for ATAD5 Antagonist screened against the NCATS CANVASS Library (AID 1347370);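 note: HEK293T cells carrying an ATAD5 luciferase reporter co-treated with 10 µM 5-fluorouridine; series mostly up to about 46 µM; nearly all actives have a fitted effect of over 65% in size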
Summary of the method: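 HEK293T cells with stably integrated ATAD5-luciferase reporter, 2000/well, 5 h attachment; compounds plus 10 µM 5-fluorouridine, 16 h at 37 °C. Luciferase luminescence read, with CellTiter-Fluor viability read first.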

[3] = J3T Cancer Cell Toxicity qHTS against the NCATS CANVASS Library (AID 1347371); details: outcome: dose series up to 46.1 µM
Summary of the method: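 Cells plated at 500 per well, compounds pin-transferred, plates incubated 72 hr at 37C, then CellTiterGlo added and luminescence read to measure ATP content.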

[4] = biological target: Nuclear receptor subfamily 1 group I member 3 (Homo sapiens) (UniProt Q14994); assay: qHTS for Constitutive Androstane Receptor (CAR) Antagonist screened against the NCATS CANVASS Library (AID 1347372);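 note: cells stimulated with 50 nM CITCO agonist so inhibition reflects antagonism; series mostly up to about 46 µM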
Summary of the method: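 HepG2 cells stably carrying hCAR and a CYP2B6-2.2kb luciferase reporter were exposed to compounds plus 50 nM CITCO for 24hr at 37C. CAR activity was read by ONE-Glo luminescence, with viability measured first by CellTiter-Fluor.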

[5] = biological target: Nuclear receptor subfamily 1 group I member 3 (Homo sapiens) (UniProt Q14994); assay: qHTS for Constitutive Androstane Receptor (CAR) Agonist screened against the NCATS CANVASS Library (AID 1347373);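 note: every well also contained 1.5 µM PK11195 alongside the test compound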
Summary of the method: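 HepG2-hCAR-CYP2B6 cells, 2500/well, attached 4hr; cpd + PK11195 1.5uM final; 24hr 37C 5% CO2. CellTiter-Fluor viability read, then ONE-Glo luminescence for CAR activation.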

[6] = qHTS for Hypoxia signaling pathway (HIF-1) antagonists against the NCATS CANVASS Library (AID 1347374);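 note: HRE-bla ME-180 cells stimulated with cobalt chloride to stabilize HIF-1alpha; series mostly up to about 38 µM; nearly all actives have a fitted effect of over 60% in size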
Summary of the method: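 HRE-bla ME-180 cells in medium with 0.5% dialyzed FBS received compounds (11-point series) plus CoCl2 (60 uM addition stock) for 17 hrs at 37C. Beta-lactamase activity read with CCF4 (405 nm ex, 460/530 nm em); CellTiter-Glo viability measured in same wells.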

[7] = qHTS for Hypoxia signaling pathway (HIF-1) agonists against the NCATS CANVASS Library (AID 1347375)
Summary of the method: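 ME-180 HRE-bla reporter cells; 2,000/well, 0.5% dialyzed FBS; cpd added after 5 h, 17 h 37C/5% CO2; CCF4-AM 2 h RT; FRET 460/530 nm; CellTiter-Glo viability same wells, 30 min.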

[8] = 10-beta competent E. coli microbial cell viability qHTS against the NCATS CANVASS Library (AID 1347376); note: series mostly up to about 46 µM
Summary of the method: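 E. coli 10-beta, 0.2 OD; cpds 11-pt; o/n 37C, 5% CO2; BacTiter-Glo 20 min RT; luminescence (ATP) = viable cells. Daunomycin ctrl.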

[9] = DH5-alpha competent E. coli microbial cell viability qHTS against the NCATS CANVASS Library (AID 1347377)
Summary of the method: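 qHTS, 11-pt; E. coli DH5-alpha, 0.2 OD; o/n 37C/5% CO2; BacTiter-Glo, 20 min RT; luminescence.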

[10] = qHTS for H2AX Agonists against the NCATS CANVASS Library (AID 1347378);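 note: phospho-H2AX S139 level in CHO-K1 lysates by TR-FRET emission ratio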
Summary of the method: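 Signal is the 665/620 nm emission ratio from europium cryptate and d2 antibody pair, rising with S139-phosphorylated H2AX. CHO-K1 cells saw test agents for 3 hr at 37C; detection ran 24 hr at room temperature.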

[11] = qHTS for Inflammasome Signaling Inhibitors: IL-1-beta AlphaLISA screen against the NCATS CANVASS Library (AID 1347379); details: outcome: dose series up to 57.5 µM;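 note: human THP-1 cells primed with LPS then triggered with ATP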
Summary of the method: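 THP-1 cells pretreated 1 hr with compound (up to 57.5 uM final), then stimulated with LPS (250 ng/mL final) and ATP (1.25 mM final). Secreted IL-1B measured by AlphaLISA after 16 hr; glyburide as positive control.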

[12] = Inflammasome Signaling qHTS Counterscreen: IL-1-beta AlphaLISA counterscreen against the NCATS CANVASS Library (AID 1347381);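 note: cell-free check with purified IL-1β in medium and no THP-1 cells; series mostly up to about 57 µM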
Summary of the method: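 Cell-free interference check: compounds added to medium spiked with 4 pg purified IL-1β. Anti-IL-1β acceptor beads (6 ug/mL) with 0.6 nM biotinylated antibody added for 1 h at RT, then streptavidin donor beads (24 ug/mL) for 30 min in the dark. AlphaLISA read at 680/615 nm.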

[13] = Cytotoxicity qHTS for assessment of Hepg2 cells membrane integrity screened against the NCATS CANVASS Library (AID 1347387)
Summary of the method: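 qHTS, 11-pt conc. series, 0.59 nM - 46 uM final; HepG2 2000 cells/well, overnight attachment; 5 hr compound exposure 37C/5% CO2; CytoTox-ONE, 10 min RT; fluorescence ex560/em590 = LDH from damaged membranes.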

[14] = qHTS for Activators of p53 Stress Response Pathway screened against the NCATS CANVASS Library (AID 1347388)
Summary of the method: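 p53RE-bla HCT-116 cells (4000/well) were plated 5 h at 37C, exposed to compounds for 16 h at 37C over an 11-point concentration series, then loaded with CCF4 for 2 h at room temperature; 460/530 nm emission ratio read.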

[15] = qHTS assay for small molecule disruptors of mitochondrial membrane potential screened against the NCATS CANVASS Library (AID 1347389); note: series mostly up to about 46 µM; nearly all actives have a fitted effect of over 60% in size
Summary of the method: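 HepG2, 2,000 cells/well, attached overnight; compound 1 hr, 37C, 5% CO2; Mito-MPS dye 30 min, 37C; fluorescence 535 nm (monomer) and 590 nm (aggregate); decreased 590/535 ratio = depolarization.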

[16] = Secretion counterscreen for inhibitors of the SERCaMP assay screened against the NCATS CANVASS Library (AID 1347390);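 note: light from luciferase secreted into medium read as a measure of general secretion; series mostly up to about 77 µM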
Summary of the method: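 Natural products are titrated in an 11-point series up to 77 uM onto SH-SY5Y-GLuc STOP cells for 20 h. Secreted reporter activity is measured as coelenterazine-driven luminescence, with Brefeldin A on each plate.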

[17] = qHTS for activators of Nrf2/ARE signaling pathway screened against the NCATS CANVASS Library (AID 1347391); note: nearly all actives have a fitted effect of over 60% in size
Summary of the method: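 Plate ARE-bla HepG2 cells at 2000/well and let them settle 5 h. Pin-transfer compounds in DMSO, incubate 16 h at 37C. Load CCF4 for 2 h at room temperature and read blue/green fluorescence.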

[18] = qHTS for activators of dead-cell proteases activity screened against the NCATS CANVASS Library (AID 1347392);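 note: luminescence from protease leaking out of membrane-damaged cells cleaving impermeant substrate; rising signal means more cytotoxicity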
Summary of the method: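 HepG2 cells (2000/well) attached 18 h at 37C, then exposed 5 h to compounds (11-point qHTS). Dead-cell protease activity read as luminescence from cell-impermeant AAF-aminoluciferin substrate after 15 min at room temperature.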

[19] = qHTS for inhibitors of ER calcium dysfunction: SERCaMP assay screened against the NCATS CANVASS Library (AID 1347393);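 note: series mostly up to about 77 µM; lower secreted reporter signal means inhibitor of ER calcium depletion; nearly all actives have a fitted effect of over 40% in size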
Summary of the method: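 qHTS in SH-SY5Y reporter cells: 16 h compound pretreatment, 4 h thapsigargin, then secreted Gaussia luciferase measured by luminescence.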

[20] = qHTS for Antimalaria activity screened against the NCATS CANVASS Library (AID 1347380);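 note: Plasmodium falciparum strain Dd2 asexual parasites grown in red blood cells; series mostly up to about 29 µM; nearly all actives have a fitted effect of over 40% in size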
Summary of the method: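 Dd2 strain, infected erythrocytes 2.5% Hct final / 0.3% parasitemia. 11-pt qHTS titration, 72 h, 37C, 5% O2, 5% CO2. Lysis buffer + SYBR Green, 18 h, fluorescence 485/535 nm.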

Measured: outcome

Sequence of Nuclear receptor subfamily 1 group I member 3 (Homo sapiens) (Q14994 whole entry, looked up): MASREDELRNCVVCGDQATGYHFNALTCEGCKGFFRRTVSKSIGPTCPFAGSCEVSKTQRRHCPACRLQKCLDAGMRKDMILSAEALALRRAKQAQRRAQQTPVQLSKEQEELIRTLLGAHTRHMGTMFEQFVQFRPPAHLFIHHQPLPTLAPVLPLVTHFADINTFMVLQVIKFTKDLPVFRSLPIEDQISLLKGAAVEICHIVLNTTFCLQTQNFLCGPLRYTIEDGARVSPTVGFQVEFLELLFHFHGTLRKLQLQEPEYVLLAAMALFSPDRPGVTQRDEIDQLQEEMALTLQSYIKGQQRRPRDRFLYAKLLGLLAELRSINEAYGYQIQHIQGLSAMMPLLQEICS

C/C=C/C=C/C(CC(=O)O)Nc1ccc(C=O)cc1 (stereo not given)
not listed: [20]
inactive: all other assays above

CC1=C2C(=O)O[C@@H](c3ccoc3)[C@]2(C)CCC1
not listed: [5] | [6] | [7] | [15]
inactive: all other assays above
